# Data reported in PMC7862700, “An all-to-all approach to the identification of sequence-specific readers for epigenetic DNA modifications on cytosine”.
# Assays:
# Test in all cases: DAPPL (digital affinity profiling via proximity ligation, sequencing); 10 mM Tris-HCl pH 7.5, 50 mM NaCl, 1 mM DTT, 4% glycerol, room temperature, 30 min; GST-TFs on glutathione beads, 16-mer random dsDNA library, 0.1% formaldehyde crosslink after washing; high values mean tight binding
# FLI1 = biological target: T1, FLI1 (Homo sapiens, UniProt Q01543 1-452); conditions: protein: recombinant; tags: N-terminal GST; dsDNA, one strand shown
# T1 sequence: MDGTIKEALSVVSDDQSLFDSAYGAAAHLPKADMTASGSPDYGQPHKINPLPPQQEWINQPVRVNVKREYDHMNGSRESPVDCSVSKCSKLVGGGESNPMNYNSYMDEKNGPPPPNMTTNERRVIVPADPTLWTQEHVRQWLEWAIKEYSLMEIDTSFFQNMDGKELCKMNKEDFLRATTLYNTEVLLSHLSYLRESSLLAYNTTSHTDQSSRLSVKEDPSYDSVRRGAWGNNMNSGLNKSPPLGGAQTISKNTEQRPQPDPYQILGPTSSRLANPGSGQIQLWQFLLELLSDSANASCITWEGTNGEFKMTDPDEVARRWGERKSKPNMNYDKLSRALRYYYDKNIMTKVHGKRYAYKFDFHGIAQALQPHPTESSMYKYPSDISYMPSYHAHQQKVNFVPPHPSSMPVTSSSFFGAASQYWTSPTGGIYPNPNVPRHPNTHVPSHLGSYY
# How it was run: (§1)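 GST fusions of human transcription factors were expressed in yeast and captured with glutathione beads. Once given DNA barcodes and pooled alongside a tag-only sample, they were incubated for 30 min at room temperature with 200 nmole of a random double-stranded 16-mer DNA library in Tris/NaCl/DTT/glycerol buffer, then washed, crosslinked (0.1% formaldehyde), proximity-ligated, PCR-amplified and sequenced on an Illumina NextSeq500. The binding signal of each hexamer is its read frequency for a factor divided by its frequency for the tag-only sample.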
# ELK1 = biological target: T2, ELK1 (Homo sapiens, UniProt P19419 1-428); conditions: protein: recombinant; tags: N-terminal GST; dsDNA, one strand shown
# T2 sequence: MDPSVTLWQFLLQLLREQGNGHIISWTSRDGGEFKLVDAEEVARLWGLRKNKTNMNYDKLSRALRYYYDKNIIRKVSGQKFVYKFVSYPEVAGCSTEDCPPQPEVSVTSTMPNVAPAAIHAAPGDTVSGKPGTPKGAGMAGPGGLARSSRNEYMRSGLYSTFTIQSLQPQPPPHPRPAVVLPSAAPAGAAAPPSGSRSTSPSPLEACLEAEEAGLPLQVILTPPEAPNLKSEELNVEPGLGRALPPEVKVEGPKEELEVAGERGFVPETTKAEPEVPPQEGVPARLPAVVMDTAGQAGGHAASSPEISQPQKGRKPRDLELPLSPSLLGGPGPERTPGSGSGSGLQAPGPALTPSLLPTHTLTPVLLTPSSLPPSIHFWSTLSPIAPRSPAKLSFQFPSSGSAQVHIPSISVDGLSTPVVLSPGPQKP
# How it was run: as §1
# GABPA = biological target: T3, GABPA (Homo sapiens, UniProt Q06546 1-454); conditions: protein: recombinant; tags: N-terminal GST; dsDNA, one strand shown
# T3 sequence: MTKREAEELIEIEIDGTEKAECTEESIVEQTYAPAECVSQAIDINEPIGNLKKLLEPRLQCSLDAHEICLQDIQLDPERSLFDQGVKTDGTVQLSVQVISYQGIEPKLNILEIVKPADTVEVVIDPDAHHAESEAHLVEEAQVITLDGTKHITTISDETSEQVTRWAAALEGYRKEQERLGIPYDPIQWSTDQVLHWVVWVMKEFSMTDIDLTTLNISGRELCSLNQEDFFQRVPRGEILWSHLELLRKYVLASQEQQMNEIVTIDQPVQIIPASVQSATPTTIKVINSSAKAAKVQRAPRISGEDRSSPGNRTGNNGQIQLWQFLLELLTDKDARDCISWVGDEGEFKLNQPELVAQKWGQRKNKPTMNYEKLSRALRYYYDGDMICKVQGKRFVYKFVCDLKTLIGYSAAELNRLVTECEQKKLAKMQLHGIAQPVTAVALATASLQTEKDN
# How it was run: as §1
# ERG = biological target: T4, ERG (Homo sapiens, UniProt P11308 1-479); conditions: protein: recombinant; tags: N-terminal GST; dsDNA, one strand shown
# T4 sequence: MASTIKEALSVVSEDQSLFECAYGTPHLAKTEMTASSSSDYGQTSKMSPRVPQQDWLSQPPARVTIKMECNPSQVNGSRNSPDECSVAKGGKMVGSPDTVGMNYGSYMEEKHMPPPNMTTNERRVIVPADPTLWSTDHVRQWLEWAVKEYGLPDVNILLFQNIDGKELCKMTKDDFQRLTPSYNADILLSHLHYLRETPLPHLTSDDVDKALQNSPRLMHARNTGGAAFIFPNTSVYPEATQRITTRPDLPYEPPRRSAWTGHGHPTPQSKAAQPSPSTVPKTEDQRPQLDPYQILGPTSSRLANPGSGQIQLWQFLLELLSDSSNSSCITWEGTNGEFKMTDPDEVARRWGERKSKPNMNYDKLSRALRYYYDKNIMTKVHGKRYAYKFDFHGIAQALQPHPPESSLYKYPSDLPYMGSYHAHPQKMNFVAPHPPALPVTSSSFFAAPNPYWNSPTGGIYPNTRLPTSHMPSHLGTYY
# How it was run: as §1
# ELF1 = ELF1 (Homo sapiens, UniProt P32519 1-619); conditions: protein: recombinant; tags: N-terminal GST; dsDNA, one strand shown
# How it was run: as §1
# EHF = biological target: T5, EHF (Homo sapiens, UniProt Q9NZC4 1-300); conditions: protein: recombinant; tags: N-terminal GST; dsDNA, one strand shown
# T5 sequence: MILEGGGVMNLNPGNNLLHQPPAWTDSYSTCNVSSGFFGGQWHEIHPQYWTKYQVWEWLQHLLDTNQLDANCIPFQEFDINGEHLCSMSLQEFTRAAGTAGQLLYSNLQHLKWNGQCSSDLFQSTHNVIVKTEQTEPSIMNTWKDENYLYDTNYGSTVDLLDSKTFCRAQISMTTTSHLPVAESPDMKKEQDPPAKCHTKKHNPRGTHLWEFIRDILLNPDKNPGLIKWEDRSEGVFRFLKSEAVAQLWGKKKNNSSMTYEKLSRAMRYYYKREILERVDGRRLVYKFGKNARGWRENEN
# How it was run: as §1
# SPI1 = SPI1 (Homo sapiens, UniProt P17947 1-270); conditions: protein: recombinant; tags: N-terminal GST; dsDNA, one strand shown
# How it was run: as §1
# SPIB = SPIB (Homo sapiens, UniProt Q01892 1-262); conditions: protein: recombinant; tags: N-terminal GST; dsDNA, one strand shown
# How it was run: as §1
# ELK3 = biological target: T6, ELK3 (Homo sapiens, UniProt P41970 1-407); conditions: protein: recombinant; tags: N-terminal GST; dsDNA, one strand shown
# T6 sequence: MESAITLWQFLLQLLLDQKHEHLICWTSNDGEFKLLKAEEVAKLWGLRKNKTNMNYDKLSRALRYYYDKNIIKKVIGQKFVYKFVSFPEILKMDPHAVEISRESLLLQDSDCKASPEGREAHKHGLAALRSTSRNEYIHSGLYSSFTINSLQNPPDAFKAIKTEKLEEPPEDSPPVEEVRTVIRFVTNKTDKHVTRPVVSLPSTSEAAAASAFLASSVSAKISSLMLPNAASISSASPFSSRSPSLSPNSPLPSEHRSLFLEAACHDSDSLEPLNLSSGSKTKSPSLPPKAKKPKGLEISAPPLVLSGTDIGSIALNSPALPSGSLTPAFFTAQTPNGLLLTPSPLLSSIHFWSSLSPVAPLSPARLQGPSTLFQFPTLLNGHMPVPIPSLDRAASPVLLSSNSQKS
# How it was run: as §1
# FEV = biological target: T7, FEV (Homo sapiens, UniProt Q99581 1-238); conditions: protein: recombinant; tags: N-terminal GST; dsDNA, one strand shown
# T7 sequence: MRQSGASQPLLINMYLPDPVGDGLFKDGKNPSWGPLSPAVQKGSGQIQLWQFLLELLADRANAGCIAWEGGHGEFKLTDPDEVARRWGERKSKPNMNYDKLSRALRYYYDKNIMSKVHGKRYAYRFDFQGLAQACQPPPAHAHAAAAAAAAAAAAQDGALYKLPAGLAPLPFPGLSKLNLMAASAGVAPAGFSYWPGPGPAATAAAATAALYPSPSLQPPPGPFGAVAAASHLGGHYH
# How it was run: as §1
# ETV5 = ETV5 (Homo sapiens, UniProt P41161 1-510); conditions: protein: recombinant; tags: N-terminal GST; dsDNA, one strand shown
# How it was run: as §1
# HSF1 = HSF1 (Homo sapiens, UniProt Q00613 1-529); conditions: protein: recombinant; tags: N-terminal GST; chain copies: 3; dsDNA, one strand shown
# How it was run: as §1
# SPIC = biological target: T8, SPIC (Homo sapiens, UniProt Q8N5J4 1-248); conditions: protein: recombinant; tags: N-terminal GST; dsDNA, one strand shown
# T8 sequence: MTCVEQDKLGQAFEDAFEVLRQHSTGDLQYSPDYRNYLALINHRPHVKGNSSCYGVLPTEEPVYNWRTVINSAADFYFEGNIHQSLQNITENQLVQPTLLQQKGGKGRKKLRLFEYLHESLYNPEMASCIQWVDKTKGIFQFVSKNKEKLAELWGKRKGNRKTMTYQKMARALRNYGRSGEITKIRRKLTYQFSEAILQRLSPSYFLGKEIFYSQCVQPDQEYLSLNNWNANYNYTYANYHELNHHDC
# How it was run: as §1
# ELF4 = ELF4 (Homo sapiens, UniProt Q99607 1-663); conditions: protein: recombinant; tags: N-terminal GST; dsDNA, one strand shown
# How it was run: as §1
# ELK4 = biological target: T9, ELK4 (Homo sapiens, UniProt P28324-2 1-405); conditions: protein: recombinant; tags: N-terminal GST; dsDNA, one strand shown
# T9 sequence: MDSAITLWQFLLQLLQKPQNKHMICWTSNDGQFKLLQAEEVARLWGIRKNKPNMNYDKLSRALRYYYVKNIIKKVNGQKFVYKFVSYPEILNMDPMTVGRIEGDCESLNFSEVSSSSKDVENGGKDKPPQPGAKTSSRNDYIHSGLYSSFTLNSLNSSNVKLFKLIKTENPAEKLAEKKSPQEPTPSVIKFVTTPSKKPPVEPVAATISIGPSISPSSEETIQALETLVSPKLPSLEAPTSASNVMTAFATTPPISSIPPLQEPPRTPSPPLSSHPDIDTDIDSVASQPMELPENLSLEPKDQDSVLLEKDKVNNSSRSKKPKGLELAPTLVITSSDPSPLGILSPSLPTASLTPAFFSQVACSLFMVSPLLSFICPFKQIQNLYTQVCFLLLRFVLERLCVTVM
# How it was run: as §1
# ETV2 = biological target: T10, ETV2 (Homo sapiens, UniProt O00321 1-342); conditions: protein: recombinant; tags: N-terminal GST; dsDNA, one strand shown
# T10 sequence: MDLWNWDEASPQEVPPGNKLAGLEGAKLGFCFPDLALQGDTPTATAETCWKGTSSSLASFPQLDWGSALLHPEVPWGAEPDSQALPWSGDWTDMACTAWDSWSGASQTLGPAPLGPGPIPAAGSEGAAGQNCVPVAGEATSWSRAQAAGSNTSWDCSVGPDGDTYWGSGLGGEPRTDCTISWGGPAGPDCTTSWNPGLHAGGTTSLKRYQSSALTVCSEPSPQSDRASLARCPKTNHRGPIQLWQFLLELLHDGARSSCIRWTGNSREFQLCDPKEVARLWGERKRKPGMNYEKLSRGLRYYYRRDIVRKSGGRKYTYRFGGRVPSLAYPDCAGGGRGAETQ
# How it was run: as §1
# ELF3 = biological target: T11, ELF3 (Homo sapiens, UniProt P78545 1-371); conditions: protein: recombinant; tags: N-terminal GST; dsDNA, one strand shown
# T11 sequence: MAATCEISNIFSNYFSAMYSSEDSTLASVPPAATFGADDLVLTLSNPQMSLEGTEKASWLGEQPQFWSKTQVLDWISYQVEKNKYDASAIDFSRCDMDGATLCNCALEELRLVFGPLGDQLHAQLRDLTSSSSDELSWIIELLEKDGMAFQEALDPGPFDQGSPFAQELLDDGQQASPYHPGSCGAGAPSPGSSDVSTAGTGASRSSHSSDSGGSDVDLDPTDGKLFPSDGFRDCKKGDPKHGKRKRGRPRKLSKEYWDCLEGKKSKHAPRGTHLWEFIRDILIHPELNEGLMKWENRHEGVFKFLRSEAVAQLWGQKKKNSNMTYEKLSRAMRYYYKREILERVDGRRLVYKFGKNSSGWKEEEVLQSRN
# How it was run: as §1
# CRX = CRX (Homo sapiens, UniProt O43186 1-299); conditions: protein: recombinant; tags: N-terminal GST; dsDNA, one strand shown
# How it was run: as §1
# ETV1 = ETV1 (Homo sapiens, UniProt P50549 1-477); conditions: protein: recombinant; tags: N-terminal GST; dsDNA, one strand shown
# How it was run: as §1
# Chain of CRX (O43186 whole entry): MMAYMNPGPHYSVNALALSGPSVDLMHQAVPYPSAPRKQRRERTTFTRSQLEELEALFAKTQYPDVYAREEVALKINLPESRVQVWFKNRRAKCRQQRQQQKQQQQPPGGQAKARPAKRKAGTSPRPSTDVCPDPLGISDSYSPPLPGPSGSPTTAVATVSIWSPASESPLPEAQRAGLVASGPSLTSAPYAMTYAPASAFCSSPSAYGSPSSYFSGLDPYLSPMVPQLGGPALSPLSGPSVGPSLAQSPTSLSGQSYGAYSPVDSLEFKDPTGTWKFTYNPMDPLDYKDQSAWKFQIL
# Chain of ETV5 (P41161 whole entry): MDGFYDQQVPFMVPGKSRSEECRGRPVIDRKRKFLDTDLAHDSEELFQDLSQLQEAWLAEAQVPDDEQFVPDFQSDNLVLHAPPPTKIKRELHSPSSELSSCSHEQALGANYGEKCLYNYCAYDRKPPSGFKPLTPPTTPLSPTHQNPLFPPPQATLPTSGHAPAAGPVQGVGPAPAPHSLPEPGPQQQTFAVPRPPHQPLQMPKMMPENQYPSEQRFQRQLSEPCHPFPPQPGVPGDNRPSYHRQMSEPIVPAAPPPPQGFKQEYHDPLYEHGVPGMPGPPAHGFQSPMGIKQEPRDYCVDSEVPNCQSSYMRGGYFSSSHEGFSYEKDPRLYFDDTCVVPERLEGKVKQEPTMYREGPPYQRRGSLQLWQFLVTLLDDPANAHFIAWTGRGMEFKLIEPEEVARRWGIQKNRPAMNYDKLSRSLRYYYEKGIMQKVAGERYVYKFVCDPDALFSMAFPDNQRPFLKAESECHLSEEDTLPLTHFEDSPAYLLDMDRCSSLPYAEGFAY
# Chain of ETV1 (P50549 whole entry): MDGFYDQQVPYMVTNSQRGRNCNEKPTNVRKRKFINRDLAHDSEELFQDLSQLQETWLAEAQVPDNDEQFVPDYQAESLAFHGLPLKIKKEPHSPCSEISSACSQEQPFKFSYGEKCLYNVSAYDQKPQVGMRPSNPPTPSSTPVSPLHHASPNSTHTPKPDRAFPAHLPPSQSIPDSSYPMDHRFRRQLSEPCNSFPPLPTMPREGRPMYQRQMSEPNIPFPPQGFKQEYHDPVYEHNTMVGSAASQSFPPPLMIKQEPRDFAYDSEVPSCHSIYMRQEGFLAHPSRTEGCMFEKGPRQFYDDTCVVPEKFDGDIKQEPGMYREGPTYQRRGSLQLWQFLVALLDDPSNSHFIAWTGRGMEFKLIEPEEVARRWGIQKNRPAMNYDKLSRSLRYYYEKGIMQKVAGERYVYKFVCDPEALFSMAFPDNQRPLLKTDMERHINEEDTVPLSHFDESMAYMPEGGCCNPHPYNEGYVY
# Chain of SPIB (Q01892 whole entry): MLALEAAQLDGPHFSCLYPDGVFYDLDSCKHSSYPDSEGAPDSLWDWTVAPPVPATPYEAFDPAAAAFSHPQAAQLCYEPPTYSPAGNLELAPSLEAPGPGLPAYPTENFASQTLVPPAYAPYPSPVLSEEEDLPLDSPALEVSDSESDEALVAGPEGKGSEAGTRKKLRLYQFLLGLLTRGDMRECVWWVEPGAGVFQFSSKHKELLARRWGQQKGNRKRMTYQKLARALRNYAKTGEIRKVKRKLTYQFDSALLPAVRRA
# Chain of ELF4 (Q99607 whole entry): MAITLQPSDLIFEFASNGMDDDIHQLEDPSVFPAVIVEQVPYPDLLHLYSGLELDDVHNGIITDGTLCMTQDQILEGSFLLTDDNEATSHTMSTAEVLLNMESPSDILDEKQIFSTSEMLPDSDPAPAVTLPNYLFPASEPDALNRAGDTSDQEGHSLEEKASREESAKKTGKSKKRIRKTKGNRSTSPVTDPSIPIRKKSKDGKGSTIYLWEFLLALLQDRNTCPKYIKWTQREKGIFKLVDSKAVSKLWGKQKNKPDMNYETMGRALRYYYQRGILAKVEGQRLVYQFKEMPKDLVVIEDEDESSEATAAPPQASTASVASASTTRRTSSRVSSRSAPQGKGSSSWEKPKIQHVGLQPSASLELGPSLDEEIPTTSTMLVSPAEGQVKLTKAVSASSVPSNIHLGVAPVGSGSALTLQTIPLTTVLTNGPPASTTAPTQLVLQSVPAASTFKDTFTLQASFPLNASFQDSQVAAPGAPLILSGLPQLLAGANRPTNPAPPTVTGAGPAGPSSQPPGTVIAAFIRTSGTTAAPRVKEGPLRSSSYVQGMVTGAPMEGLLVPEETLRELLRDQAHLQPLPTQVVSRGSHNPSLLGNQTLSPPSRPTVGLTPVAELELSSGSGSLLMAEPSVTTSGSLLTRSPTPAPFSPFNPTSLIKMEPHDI
# Chain of ELF1 (P32519 whole entry): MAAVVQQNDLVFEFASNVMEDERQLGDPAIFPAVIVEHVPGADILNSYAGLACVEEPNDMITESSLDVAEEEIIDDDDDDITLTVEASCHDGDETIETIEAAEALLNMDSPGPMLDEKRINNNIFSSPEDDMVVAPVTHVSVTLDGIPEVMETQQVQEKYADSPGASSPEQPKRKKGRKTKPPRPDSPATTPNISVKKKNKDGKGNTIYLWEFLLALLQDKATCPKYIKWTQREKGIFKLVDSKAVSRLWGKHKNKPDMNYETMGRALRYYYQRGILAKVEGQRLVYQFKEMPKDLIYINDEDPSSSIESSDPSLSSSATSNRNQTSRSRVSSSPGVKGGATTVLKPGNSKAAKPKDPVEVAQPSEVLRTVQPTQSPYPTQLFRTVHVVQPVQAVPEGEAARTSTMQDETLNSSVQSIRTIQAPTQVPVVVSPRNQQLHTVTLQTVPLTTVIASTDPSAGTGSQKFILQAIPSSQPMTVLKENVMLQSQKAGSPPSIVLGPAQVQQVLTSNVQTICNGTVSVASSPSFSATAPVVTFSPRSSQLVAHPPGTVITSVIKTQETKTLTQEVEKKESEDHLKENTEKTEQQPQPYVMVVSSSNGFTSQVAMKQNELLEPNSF
# Chain of HSF1 (Q00613 whole entry): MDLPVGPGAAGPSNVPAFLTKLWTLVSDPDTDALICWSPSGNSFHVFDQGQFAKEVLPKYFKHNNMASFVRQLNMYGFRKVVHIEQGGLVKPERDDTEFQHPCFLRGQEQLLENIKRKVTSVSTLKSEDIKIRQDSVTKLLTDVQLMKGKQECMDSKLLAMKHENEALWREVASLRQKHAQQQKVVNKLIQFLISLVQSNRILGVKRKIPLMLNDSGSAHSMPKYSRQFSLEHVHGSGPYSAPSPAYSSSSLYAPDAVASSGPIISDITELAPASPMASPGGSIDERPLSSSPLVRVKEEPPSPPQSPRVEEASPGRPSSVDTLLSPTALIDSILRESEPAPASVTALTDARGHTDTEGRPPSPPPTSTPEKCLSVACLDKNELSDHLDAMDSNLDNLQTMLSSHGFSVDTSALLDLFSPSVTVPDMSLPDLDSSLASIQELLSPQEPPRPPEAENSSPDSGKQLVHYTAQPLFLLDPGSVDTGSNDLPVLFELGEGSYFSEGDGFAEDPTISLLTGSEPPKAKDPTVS
sequence,measurement,setting,value
AACCAA,binding signal,FLI1,"1.24 fold enrichment (6-mer frequency, TF over GST control)"
same,binding signal,ELK1,"1.22 fold enrichment (6-mer frequency, TF over GST control)"
same,binding signal,GABPA,"1.25 fold enrichment (6-mer frequency, TF over GST control)"
same,binding signal,ERG,"1.16 fold enrichment (6-mer frequency, TF over GST control)"
same,binding signal,ELF1,"1.22 fold enrichment (6-mer frequency, TF over GST control)"
same,binding signal,EHF,"1.22 fold enrichment (6-mer frequency, TF over GST control)"
same,binding signal,SPI1,"1.19 fold enrichment (6-mer frequency, TF over GST control)"
same,binding signal,SPIB,"1.15 fold enrichment (6-mer frequency, TF over GST control)"
same,binding signal,ELK3,"1.19 fold enrichment (6-mer frequency, TF over GST control)"
same,binding signal,FEV,"1.19 fold enrichment (6-mer frequency, TF over GST control)"
same,binding signal,ETV5,"1.21 fold enrichment (6-mer frequency, TF over GST control)"
same,binding signal,HSF1,"1.08 fold enrichment (6-mer frequency, TF over GST control)"
same,binding signal,SPIC,"1.1 fold enrichment (6-mer frequency, TF over GST control)"
same,binding signal,ELF4,"1.33 fold enrichment (6-mer frequency, TF over GST control)"
same,binding signal,ELK4,"1.05 fold enrichment (6-mer frequency, TF over GST control)"
same,binding signal,ETV2,"1.21 fold enrichment (6-mer frequency, TF over GST control)"
same,binding signal,ELF3,"1.32 fold enrichment (6-mer frequency, TF over GST control)"
same,binding signal,CRX,"1.09 fold enrichment (6-mer frequency, TF over GST control)"
same,binding signal,ETV1,"1.2 fold enrichment (6-mer frequency, TF over GST control)"
